Experimental data: PubChem BioAssay (EPA / NIEHS)
“And” between values parts separate entries of the source, which are not always exact repeats. Equal values may be shown once. Results filed as inconclusive are left out. Where a structure was tested more than once in an assay, its records may differ in their call. The source made the active and inactive calls. Rule for the calls, unless noted: active = hit-call score of the fitted dose curve at least 0.9, where 1 is the maximum; inactive = score below 0.9.

Columns and labels:
[1] = target: human Retinoid X Receptor beta (RXRb), RXRB (gene 6257) (UniProt P28702); test: ATG_RXRb_TRANS: Attagene TRANS-FACTORIAL HepG2 Assay for human Retinoid X Receptor beta (RXRb) (AID 2283013; active = hit-call score of the fitted dose curve at least 0.9, where 1 is the maximum)
Summary of the method: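 HepG2 cells transiently transfected with multiplexed reporter units driven by GAL4-UAS and exogenous chimeric NR-Gal4 proteins; treated 24 h. Reporter mRNA measured by RT-PCR, 6-FAM labelling and capillary electrophoresis; gain-of-signal fitted versus DMSO baseline.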

[2] = target: human Thyroid Receptor alpha (THRa1), THRA (gene 7067) (UniProt P10827); test: ATG_THRa1_TRANS: Attagene TRANS-FACTORIAL HepG2 Assay for human Thyroid Receptor alpha (THRa1) (AID 2283014; active = hit-call score of the fitted dose curve at least 0.9, where 1 is the maximum)
Summary of the method: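 HepG2 cells transiently transfected with chimeric NR-Gal4 and GAL4-UAS reporter units, dosed 24 h. Reporter mRNA quantified by RT-PCR, fluorescent labeling, HpaI digestion and capillary electrophoresis; gain-of-signal fit versus DMSO.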

[3] = target: human Vitamin D Receptor (VDR), VDR (gene 7421) (UniProt P11473); test: ATG_VDR_TRANS: Attagene TRANS-FACTORIAL HepG2 Assay for human Vitamin D Receptor (VDR) (AID 2283022; active = hit-call score of the fitted dose curve at least 0.9, where 1 is the maximum)
Summary of the method: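 HepG2 cells were transiently transfected with GAL4-UAS reporter units and a chimeric VDR-Gal4 construct, then dosed for 24 hours. Reporter mRNA was quantified by RT-PCR, fluorescent labeling, HpaI digestion and capillary electrophoresis; gain of signal analysed vs DMSO.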

[4] = target: Retinoic acid receptor RXR-alpha (Homo sapiens) (UniProt P19793); test: ATG_RXRa_TRANS: Attagene TRANS-FACTORIAL HepG2 Assay for human Retinoid X Receptor alpha (RXRa) (AID 2283012; active = hit-call score of the fitted dose curve at least 0.9, where 1 is the maximum)
Summary of the method: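 HepG2 cells transiently transfected with multiplexed GAL4-UAS reporter units and chimeric NR-GAL4 fusions, dosed 24 h. Reporter mRNA measured by RT-PCR, FAM labelling, HpaI digestion and capillary electrophoresis; gain-of-signal fitted relative to DMSO baseline.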

[5] = read-out: E-selectin (Homo sapiens) (UniProt P16581); test: BSK_3C_Eselectin: BioMAP Diversity Plus: 3C Assay for Eselectin Biomarker Activity (AID 2283015); details: primary human endothelial cells (HUVEC); actives raise or lower the signal;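 for outcome: cell surface E-selectin protein quantified by ELISA 24 h after dosing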
Summary of the method: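 Primary human umbilical vein endothelial cells (3C system), read 24 h after compound addition; E-selectin measured by ELISA. Bidirectional curve fitting against DMSO baseline; cytotoxicity by parallel SRB total-protein staining.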

[6] = read-out: Interleukin-1 alpha (IL1a), IL1A (gene 3552); test: BSK_BE3C_IL1a: BioMAP Diversity Plus: BE3C Assay for Interleukin-1 alpha (IL1a) Biomarker Activity (AID 2283016); details: primary human bronchial epithelial cells; actives raise or lower the signal
Summary of the method: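 Human primary bronchial epithelial cells (BE3C system) were dosed with compound and IL-1a measured by ELISA 24 h later. Activity was fitted bidirectionally against DMSO baseline; cytotoxicity was tracked in parallel cultures by SRB total-protein staining.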

[7] = read-out: Monocyte Chemoattractant Protein-1 (MCP1), CCL2 (gene 6347); test: BSK_3C_MCP1: BioMAP Diversity Plus: 3C Assay for Monocyte Chemoattractant Protein-1 (MCP1) Biomarker Activity (AID 2283017); details: primary human endothelial cells (HUVEC); actives raise or lower the signal
Summary of the method: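 Human umbilical vein endothelial cells (3C system) exposed to chemicals for 24 h; MCP-1 quantified by ELISA against the DMSO baseline with bidirectional fitting, and parallel SRB staining used to assess cytotoxicity.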

[8] = read-out: Monocyte Chemoattractant Protein-1 (MCP1), CCL2 (gene 6347); test: BSK_4H_MCP1: BioMAP Diversity Plus: 4H Assay for Monocyte Chemoattractant Protein-1 (MCP1) Biomarker Activity (AID 2283018); details: primary human endothelial cells (HUVEC); actives raise or lower the signal
Summary of the method: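 Human umbilical vein endothelial cells (4H system) dosed with chemical; MCP-1 measured by ELISA 24 h after dosing. Bidirectional curve fitting against DMSO negative control as baseline; parallel SRB total-protein staining tracks overt cytotoxicity.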

[9] = read-out: Monokine induced gamma interferon (MIG), CXCL9 (gene 4283); test: BSK_3C_MIG: BioMAP Diversity Plus: 3C Assay for Monokine induced gamma interferon (MIG) Biomarker Activity (AID 2283021); details: primary human endothelial cells (HUVEC); actives raise or lower the signal;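 for AC50: MIG protein level measured by immunoassay in the treated endothelial cultures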
Summary of the method: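 Primary human umbilical vein endothelial cells in the 3C system were exposed to chemical for 24 h, after which MIG was quantified by ELISA. Activity was fitted bidirectionally against DMSO as negative control and baseline.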

[10] = BSK_3C_SRB: Viability Assessment in the BioMAP Diversity Plus: 3C Assay (AID 2283023); details: primary human endothelial cells (HUVEC);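 note: fitted both ways against DMSO so a hit may be signal rise or drop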
Summary of the method: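 Human umbilical vein endothelial cells in the 3C system, treated 24 h. Total protein measured by 0.1% sulforhodamine B staining after 10% TCA fixation, read at 560 nm; bidirectional fit versus DMSO.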

[11] = read-out: Matrix Metallopeptidase 1 (MMP1), MMP1 (gene 4312); test: BSK_BE3C_MMP1: BioMAP Diversity Plus: BE3C Assay for Matrix Metallopeptidase 1 (MMP1) Biomarker Activity (AID 2283024); details: primary human bronchial epithelial cells; actives raise or lower the signal
Summary of the method: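 Primary human bronchial epithelial cells were dosed with test chemicals, and MMP1 levels were measured by ELISA 24 h later. Data were fitted bidirectionally against DMSO as the negative control and activity baseline.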

[12] = read-out: Pselectin, SELP (gene 6403); test: BSK_4H_Pselectin: BioMAP Diversity Plus: 4H Assay for Pselectin Biomarker Activity (AID 2283026); details: primary human endothelial cells (HUVEC); actives raise or lower the signal
Summary of the method: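 Primary human umbilical vein endothelial cells were exposed to test chemical for 24 h, then cell-surface P-selectin was quantified by ELISA. Activity was fitted bidirectionally against DMSO as negative control and baseline.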

[13] = BSK_4H_SRB: Viability Assessment in the BioMAP Diversity Plus: 4H Assay (AID 2283027); details: primary human endothelial cells (HUVEC);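 note: cells exposed to compound for 24 h before staining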;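 for AC50: curves fitted both ways versus DMSO so AC50 may be loss or gain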
Summary of the method: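 Absorbance at 560 nm of SRB-stained total protein served as the viability read-out in confluent primary human umbilical vein endothelium 24 h after chemical treatment. Curves were fitted bidirectionally against DMSO as negative control.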

[14] = BSK_BE3C_SRB: Viability Assessment in the BioMAP Diversity Plus: BE3C Assay (AID 2283028); details: primary human bronchial epithelial cells;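 for AC50: fitted both ways so AC50 may mark signal gain or loss versus DMSO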
Summary of the method: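 Human bronchial epithelial primary cells in confluent culture, 24 h after chemical dosing; total protein by 0.1% SRB staining after 10% TCA fixation, read at 560 nm. Bidirectional fitting versus DMSO baseline.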

[15] = read-out: Thrombomodulin, THBD (gene 7056); test: BSK_3C_Thrombomodulin: BioMAP Diversity Plus: 3C Assay for Thrombomodulin Biomarker Activity (AID 2283029); details: primary human endothelial cells (HUVEC); actives raise or lower the signal
Summary of the method: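 Primary human umbilical vein endothelial cells (3C system) were exposed to chemical for 24 h, then thrombomodulin levels were measured by ELISA. Activity was fitted bidirectionally against the DMSO negative control as baseline.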

[16] = read-out: Human Leukocyte Antigen - DR isotype (HLADR), HLA-DRA (gene 3122); test: BSK_3C_HLADR: BioMAP Diversity Plus: 3C Assay for Human Leukocyte Antigen - DR isotype (HLADR) Biomarker Activity (AID 2283019); details: primary human endothelial cells (HUVEC); actives raise or lower the signal;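 note: ELISA of cell-surface HLA-DR on HUVEC 24 h after dosing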
Summary of the method: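 HUVEC monoculture, HLA-DR measured by ELISA 24 h after chemical dosing. Fitted bidirectionally against DMSO baseline; parallel SRB staining assessed cytotoxicity, with 3C proliferation read by SRB at 48 h.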

[17] = read-out: Interleukin-8 (IL8), CXCL8 (gene 3576); test: BSK_3C_IL8: BioMAP Diversity Plus: 3C Assay for Interleukin-8 (IL8) Biomarker Activity (AID 2283020); details: primary human endothelial cells (HUVEC); actives raise or lower the signal
Summary of the method: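 Primary human umbilical vein endothelial cells (3C system) were exposed to test chemical for 24 h, then IL-8 was quantified by ELISA. Responses were fitted bidirectionally against DMSO vehicle as baseline.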

[18] = BSK_3C_Vis: BioMAP Diversity Plus: 3C Assay for Morphology Visualization (AID 2283025); details: primary human endothelial cells (HUVEC);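 note: fitted both ways so gain or loss versus DMSO counts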
Summary of the method: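 Human umbilical vein endothelial cells in the 3C system were imaged by light microscopy 24 h after chemical dosing to record cell morphology. Activity was fitted bidirectionally against DMSO as negative control and baseline; the endpoint serves as a background control.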

Chain of E-selectin (Homo sapiens) (P16581 whole entry, looked up): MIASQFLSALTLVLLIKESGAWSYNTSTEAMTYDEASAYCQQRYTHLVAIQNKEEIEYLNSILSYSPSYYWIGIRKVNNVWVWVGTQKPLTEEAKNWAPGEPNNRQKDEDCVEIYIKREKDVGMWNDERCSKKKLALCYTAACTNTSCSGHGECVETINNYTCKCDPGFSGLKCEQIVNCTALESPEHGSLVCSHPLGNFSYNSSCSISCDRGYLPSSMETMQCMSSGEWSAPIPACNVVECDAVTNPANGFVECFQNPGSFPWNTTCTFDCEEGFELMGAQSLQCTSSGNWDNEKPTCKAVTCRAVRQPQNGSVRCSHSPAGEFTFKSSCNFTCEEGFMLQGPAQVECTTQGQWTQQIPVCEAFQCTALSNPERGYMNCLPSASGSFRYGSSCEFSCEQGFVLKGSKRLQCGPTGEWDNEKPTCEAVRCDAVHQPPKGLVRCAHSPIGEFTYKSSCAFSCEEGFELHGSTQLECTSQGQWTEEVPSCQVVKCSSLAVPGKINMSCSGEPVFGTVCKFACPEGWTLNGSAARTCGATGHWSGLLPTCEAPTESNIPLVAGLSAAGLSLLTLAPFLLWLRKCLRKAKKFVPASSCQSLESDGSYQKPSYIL
Chain of human Thyroid Receptor alpha (THRa1), THRA (gene 7067) (P10827 whole entry, looked up, the tested form may be a part): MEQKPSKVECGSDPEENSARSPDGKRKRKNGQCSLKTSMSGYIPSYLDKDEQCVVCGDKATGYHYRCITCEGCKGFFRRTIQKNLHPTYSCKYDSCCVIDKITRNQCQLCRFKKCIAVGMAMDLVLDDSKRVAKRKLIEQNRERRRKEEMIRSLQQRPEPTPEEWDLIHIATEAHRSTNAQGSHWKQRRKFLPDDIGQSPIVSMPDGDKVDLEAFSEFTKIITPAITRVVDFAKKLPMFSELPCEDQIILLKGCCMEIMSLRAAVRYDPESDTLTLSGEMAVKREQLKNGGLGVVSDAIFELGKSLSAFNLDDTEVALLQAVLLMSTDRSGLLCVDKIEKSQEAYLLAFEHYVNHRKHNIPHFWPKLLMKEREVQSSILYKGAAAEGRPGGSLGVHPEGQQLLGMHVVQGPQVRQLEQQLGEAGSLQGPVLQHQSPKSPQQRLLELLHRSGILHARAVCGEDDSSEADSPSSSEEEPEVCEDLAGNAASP
Chain of Retinoic acid receptor RXR-alpha (Homo sapiens) (P19793 whole entry, looked up, the tested form may be a part): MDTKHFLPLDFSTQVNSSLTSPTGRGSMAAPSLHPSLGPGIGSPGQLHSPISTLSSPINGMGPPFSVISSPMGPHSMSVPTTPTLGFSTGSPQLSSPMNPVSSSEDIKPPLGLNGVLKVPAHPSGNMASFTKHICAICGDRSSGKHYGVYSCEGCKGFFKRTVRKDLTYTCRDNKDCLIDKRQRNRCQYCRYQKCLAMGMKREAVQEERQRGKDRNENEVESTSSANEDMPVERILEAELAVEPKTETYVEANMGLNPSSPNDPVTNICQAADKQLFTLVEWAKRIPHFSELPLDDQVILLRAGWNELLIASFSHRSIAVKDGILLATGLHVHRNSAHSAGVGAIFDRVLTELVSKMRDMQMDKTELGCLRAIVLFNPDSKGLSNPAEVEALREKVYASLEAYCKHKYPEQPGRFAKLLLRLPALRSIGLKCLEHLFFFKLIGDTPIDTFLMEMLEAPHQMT
Chain of human Vitamin D Receptor (VDR), VDR (gene 7421) (P11473 whole entry, looked up, the tested form may be a part): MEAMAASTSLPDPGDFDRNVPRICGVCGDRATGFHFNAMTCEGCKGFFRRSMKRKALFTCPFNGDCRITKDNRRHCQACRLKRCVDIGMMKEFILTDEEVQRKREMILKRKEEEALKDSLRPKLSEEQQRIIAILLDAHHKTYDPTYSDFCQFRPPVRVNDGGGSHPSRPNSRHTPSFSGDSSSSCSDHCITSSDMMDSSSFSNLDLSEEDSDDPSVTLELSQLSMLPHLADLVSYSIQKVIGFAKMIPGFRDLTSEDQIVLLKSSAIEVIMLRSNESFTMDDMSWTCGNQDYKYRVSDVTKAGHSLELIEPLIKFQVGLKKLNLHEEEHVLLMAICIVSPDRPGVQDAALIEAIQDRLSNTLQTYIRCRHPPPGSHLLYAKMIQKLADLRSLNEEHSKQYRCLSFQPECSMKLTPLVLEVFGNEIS
Chain of human Retinoid X Receptor beta (RXRb), RXRB (gene 6257) (P28702 whole entry, looked up, the tested form may be a part): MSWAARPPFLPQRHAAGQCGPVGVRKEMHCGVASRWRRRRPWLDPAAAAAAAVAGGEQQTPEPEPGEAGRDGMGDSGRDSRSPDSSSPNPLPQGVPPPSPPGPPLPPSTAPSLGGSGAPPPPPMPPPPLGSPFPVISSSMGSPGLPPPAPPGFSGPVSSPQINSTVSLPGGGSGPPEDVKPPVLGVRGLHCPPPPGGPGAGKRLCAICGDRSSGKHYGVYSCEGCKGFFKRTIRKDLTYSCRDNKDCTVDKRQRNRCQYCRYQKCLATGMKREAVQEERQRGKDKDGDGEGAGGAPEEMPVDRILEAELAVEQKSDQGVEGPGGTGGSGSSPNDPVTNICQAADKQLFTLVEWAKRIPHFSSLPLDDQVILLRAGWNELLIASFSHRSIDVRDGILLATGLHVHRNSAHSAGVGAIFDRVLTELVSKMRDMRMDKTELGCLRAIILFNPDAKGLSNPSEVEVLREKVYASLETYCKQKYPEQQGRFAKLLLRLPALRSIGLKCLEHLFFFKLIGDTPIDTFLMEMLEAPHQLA

CC(C)=CCCC(C)CCOC(=O)C(C)C (configuration not stated)
outcome [1]: inactive | outcome [2]: inactive | outcome [3]: inactive

C=C(C)C(=O)OCCC(F)(F)C(F)(F)C(F)(F)C(F)(F)C(F)(C(F)(F)F)C(F)(F)F
outcome [4]: inactive | outcome [1]: inactive | outcome [5]: inactive | outcome [6]: inactive | outcome [7]: inactive | outcome [8]: inactive | outcome [9]: inactive | outcome [3]: inactive | outcome [10]: inactive | outcome [11]: inactive | outcome [12]: inactive | outcome [13]: inactive | outcome [14]: inactive | outcome [15]: inactive

COC(=O)CCC(F)(F)C(F)(F)C(F)(F)C(F)(F)F
outcome [1]: inactive | outcome [2]: inactive | outcome [5]: inactive | outcome [6]: inactive | outcome [7]: inactive | outcome [8]: inactive | outcome [16]: inactive | outcome [9]: inactive | outcome [3]: inactive | outcome [10]: inactive | outcome [11]: inactive | outcome [12]: inactive | outcome [13]: inactive | outcome [14]: inactive | outcome [15]: inactive

CCCCOCCOCCOC(=O)CCCCC(=O)OCCOCCOCCCC
outcome [1]: inactive | outcome [2]: inactive | outcome [5]: inactive | outcome [6]: inactive | outcome [7]: inactive | outcome [8]: inactive | outcome [16]: inactive | outcome [17]: inactive | outcome [9]: inactive | outcome [3]: inactive | outcome [10]: inactive | outcome [11]: inactive | outcome [18]: inactive | outcome [12]: inactive | outcome [13]: inactive | outcome [14]: inactive | outcome [15]: inactive

CN(C)Cc1ccccc1O
outcome [1]: inactive | outcome [2]: inactive

CCCCCCOC(=O)c1ccccc1
outcome [4]: inactive | outcome [2]: inactive | outcome [3]: inactive

O=C(O)C(F)(F)C(F)(F)C(F)F
outcome [4]: inactive | outcome [1]: inactive | outcome [2]: inactive | outcome [5]: inactive | outcome [6]: inactive | outcome [7]: inactive | outcome [8]: inactive | outcome [16]: inactive | outcome [9]: inactive | outcome [3]: inactive | outcome [10]: inactive | outcome [11]: inactive | outcome [12]: inactive | outcome [13]: inactive | outcome [14]: inactive | outcome [15]: inactive

CCCCCCS
outcome [4]: inactive | AC50 [1]: 100 µM (active) | outcome [3]: inactive

FC(F)(I)C(F)(F)C(F)(F)C(F)(F)I
outcome [1]: inactive | AC50 [5]: 49 µM (active) and 50.6 µM (active) and 53.6 µM (active) | AC50 [6]: 47.5 µM (active) and 46 µM (active) and 45 µM (active) | AC50 [7]: 44.5 µM (active) and 49 µM (active) and 51.6 µM (active) | AC50 [8]: 45.6 µM (active) and 19.3 µM (active) | outcome [8]: inactive | AC50 [17]: 46.1 µM (active) and 53.1 µM (active) and 53.3 µM (active) | AC50 [9]: 52.8 µM (active) and 46.1 µM (active) and 55.3 µM (active) | AC50 [10]: 55 µM (active) and 51 µM (active) and 51.9 µM (active) | AC50 [11]: 44 µM (active) and 50.6 µM (active) and 22.7 µM (active) | AC50 [12]: 47.9 µM (active) and 30 µM (active) and 44.7 µM (active) | AC50 [13]: 56.2 µM (active) and 42.7 µM (active) and 50.5 µM (active) | AC50 [14]: 50.1 µM (active) and 43.1 µM (active) and 44.2 µM (active) | outcome [15]: inactive

OCCCC(F)(F)C(F)(F)C(F)(F)F
outcome [4]: inactive | outcome [1]: inactive | outcome [5]: inactive | outcome [6]: inactive | outcome [7]: inactive | outcome [8]: inactive | outcome [17]: inactive | outcome [9]: inactive | outcome [3]: inactive | outcome [10]: inactive | outcome [11]: inactive | outcome [12]: inactive | outcome [13]: inactive | outcome [14]: inactive | outcome [15]: inactive
